This is one part of a sample in which hits are shown more often than they occur.
IDE exosite FP: displaces the probe from the exo-site of human IDE | P14735 | purified IDE, FL-6b probe fluorescence polarization; stronger effect = lower value | z-score at 20 µM | 17,000 tested, 6.3% active | AID 1259349;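 active = z-score of -3 or lower, meaning strong loss of probe binding signal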;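 note: His-tagged human IDE residues 42-1019 made in E. coli with 30 nM FL-6b probe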
Target sequence (P14735 42-1019 limits assumed): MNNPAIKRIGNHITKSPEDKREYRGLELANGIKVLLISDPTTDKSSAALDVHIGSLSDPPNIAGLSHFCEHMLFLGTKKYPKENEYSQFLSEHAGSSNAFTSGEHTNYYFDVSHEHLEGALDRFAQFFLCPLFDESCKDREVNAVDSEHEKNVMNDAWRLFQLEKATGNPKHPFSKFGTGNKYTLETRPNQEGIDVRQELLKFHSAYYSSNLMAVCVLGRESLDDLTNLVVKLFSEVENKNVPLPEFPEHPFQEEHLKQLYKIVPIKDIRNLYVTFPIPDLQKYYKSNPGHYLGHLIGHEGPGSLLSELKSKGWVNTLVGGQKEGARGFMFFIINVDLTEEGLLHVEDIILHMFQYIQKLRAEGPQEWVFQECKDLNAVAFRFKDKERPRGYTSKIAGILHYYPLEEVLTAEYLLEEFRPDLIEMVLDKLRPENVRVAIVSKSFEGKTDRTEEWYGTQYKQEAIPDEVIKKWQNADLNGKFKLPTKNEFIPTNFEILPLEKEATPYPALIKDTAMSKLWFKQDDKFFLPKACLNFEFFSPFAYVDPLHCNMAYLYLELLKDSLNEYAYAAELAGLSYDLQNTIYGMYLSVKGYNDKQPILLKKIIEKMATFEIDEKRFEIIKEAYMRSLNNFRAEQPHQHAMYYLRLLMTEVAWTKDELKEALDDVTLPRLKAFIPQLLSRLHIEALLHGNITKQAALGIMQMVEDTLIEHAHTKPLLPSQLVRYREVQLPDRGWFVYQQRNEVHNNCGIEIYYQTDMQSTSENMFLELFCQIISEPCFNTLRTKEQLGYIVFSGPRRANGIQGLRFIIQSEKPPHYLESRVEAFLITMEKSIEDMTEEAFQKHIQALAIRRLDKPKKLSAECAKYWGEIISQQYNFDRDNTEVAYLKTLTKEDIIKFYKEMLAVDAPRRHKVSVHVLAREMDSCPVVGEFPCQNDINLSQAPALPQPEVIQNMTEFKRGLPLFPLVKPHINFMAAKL
An asterisk follows results filed as active.

SMILES	IDE exosite FP
N#C[C@@H]1[C@H](c2ccc(C#Cc3ccccc3F)cc2)[C@@H](CO)N1C(=O)c1cccnc1	-4.03*
COc1ccccc1C#Cc1ccc([C@H]2[C@H](C#N)N(C(=O)C3CCCCC3)[C@H]2CO)cc1	-6.29*
OC[C@@H]1[C@H](c2ccc(-c3ccccc3F)cc2)[C@H]2CN(Cc3ccncc3)CCCCN12	0.711
COc1ccc2c3c(n(C)c2c1)[C@H](CO)N(C(=O)C1CCCC1)CC31CN(C(=O)CC2CC2)C1	-1.06
COc1ccc(C#Cc2ccc([C@H]3[C@@H](CO)N4C(=O)CN(C(=O)C5CCOCC5)C[C@@H]34)cc2)cc1	4.26
CCC(=O)N1CC2(C1)[C@@H](c1ccc(-c3ccccc3C)cc1)[C@@H](CO)N2C(=O)CC	-2.82
C/C=C/c1ccc([C@H]2[C@@H](CO)N(C(=O)C3CCCC3)[C@H]2CNCC)cc1	0.745
CC(=O)N1[C@H](CO)[C@@H](c2ccccc2)[C@@H]1CNC(=O)CN1CCOCC1	-0.194
COc1ccccc1C#Cc1ccc([C@@H]2[C@H](CO)N3CCCCN(C(=O)C4CCC4)C[C@@H]23)cc1	-10.5*
COCC(=O)N1CCCCN2[C@H](C1)[C@H](c1ccc(C#Cc3ccccc3)cc1)[C@@H]2CO	-9.96*
O=C(c1cccc(F)c1)N1CCCCN2[C@H](C1)[C@H](c1ccc(/C=C/c3ccccc3)cc1)[C@@H]2CO	0.483
CS(=O)(=O)N1[C@@H]2CNC[C@H]1C2c1ccc(-c2ccccc2)cc1 (some centres not stated)	1.63
Cc1ccccc1-c1ccc([C@@H]2[C@@H](CO)N3CCCCN(S(=O)(=O)c4ccc(F)cc4)C[C@@H]23)cc1	-17.5*
COc1cccc(NC(=O)N2CC(=O)N3[C@H](CO)[C@@H](c4ccc(C#CCC5CCCC5)cc4)[C@H]3C2)c1	0.0628
COc1ccc(-c2ccc(C3[C@H]4CNC[C@@H]3N4Cc3cc(F)ccc3F)cc2)cc1 (some centres not stated)	1.64
CCN(C[C@H]1[C@H](c2ccccc2)[C@H](CO)N1C(C)=O)C(=O)NC(C)C	0.617
O=C(Nc1ccc(Cl)cc1)N1C[C@H]2[C@@H](c3ccccc31)[C@@H](CO)N2CC1CCCCC1	2.72
Cc1ccccc1-c1ccccc1[C@@H]1[C@H](C#N)N(C(=O)c2cccc(F)c2)[C@H]1CO	4.02
OC[C@@H]1[C@@H](c2ccc(-c3ccccc3F)cc2)[C@H]2CN(Cc3cncnc3)CCCCN12	0.86
O=C(Nc1cc(F)ccc1F)N1CC(=O)N2[C@H](C1)[C@H](c1ccc(-c3ccccc3)cc1)[C@@H]2CO	-0.216
COc1ccc([C@@H]2C/C=C\C[C@@H](c3ccc(F)cc3)NC(=O)CCC(=O)N2)c(OC)c1	-0.636
O=C1CN(S(=O)(=O)Cc2ccccc2)C[C@@H]2[C@H](c3ccc(C#Cc4ccccc4)cc3)[C@H](CO)N12	-3.51*
CCC(=O)NC[C@@H]1[C@@H](c2ccccc2)[C@@H](CO)N1C(=O)C1CC1	4.06
C/C=C/c1ccc([C@@H]2[C@@H](C#N)N(c3ncc(CC)s3)[C@@H]2CO)cc1	4.74
O=C(C[C@@H]1CC[C@@H]2[C@H](COC[C@@H](O)CN2Cc2nccs2)O1)N1CCC(Cc2ccccc2)CC1	-0.827
SMILES	IDE exosite FP
C[C@@H]1CN([C@H](C)CO)C(=O)CCCn2nncc2CO[C@@H]1CN(C)Cc1cccc(C(F)(F)F)c1	0.257
C[C@H]1CN([C@@H](C)CO)C(=O)c2ccccc2-c2ccccc2CO[C@@H]1CN(C)C(=O)NC1CCCCC1	0.933
CS(=O)(=O)N1[C@H](C#N)[C@@H](c2ccc(-c3ccccc3F)cc2)[C@H]1CO	-2.13
Cc1ccccc1-c1ccc([C@@H]2[C@@H](CO)N3CCCCN(C(=O)c4cccnc4)C[C@@H]23)cc1	-7.98*
COc1ccccc1-c1ccc([C@@H]2[C@@H](CO)N(C(=O)C3CCC3)[C@H]2C#N)cc1	-6.54*
CCC(=O)N1CCCCN2[C@H](CO)[C@H](c3ccc(C#Cc4cccnc4)cc3)[C@H]2C1	-3.19*
C[C@@H](O)C#Cc1ccc([C@H]2[C@@H](CO)N3CCCCN(C(=O)c4ccc(F)cc4)C[C@@H]23)cc1	3.29
COc1ccc(S(=O)(=O)N2[C@@H]3CNC[C@H]2C3c2ccc(-c3cccc(OC)c3)cc2)cc1 (some centres not stated)	3.37
O=C(C1CCC1)N1CC(=O)N2[C@H](CO)[C@@H](c3ccc(-c4ccccc4F)cc3)[C@H]2C1	2.4
Cc1ccccc1-c1ccc([C@@H]2[C@@H](CO)N3CCCCN(S(=O)(=O)c4ccc(F)cc4)C[C@H]23)cc1	2.38
CN(C)CC(=O)N1CC2(C1)[C@@H](c1ccccc1)[C@@H](CO)N2S(C)(=O)=O	1.08
CCS(=O)(=O)N1CCCCN2[C@@H](CO)[C@H](c3ccc(-c4ccccc4F)cc3)[C@@H]2C1	3.11
CCCC#Cc1ccc([C@H]2[C@H]3CN(C(=O)NC4CCCC4)CCCCN3[C@H]2CO)cc1	-1.18
CCCNC(=O)N1CC(=O)N2[C@H](CO)[C@H](c3ccc(-c4ccc(F)cc4)cc3)[C@H]2C1	0.882
CS(=O)(=O)N1CC(=O)N2[C@H](C1)[C@H](c1ccc(Br)cc1)[C@@H]2CO	0.0892
CC(C)NC(=O)N1CCCCN2[C@@H](CO)[C@@H](c3ccc(C#Cc4ccccc4F)cc3)[C@@H]2C1	-3.05*
O=C1CN(S(=O)(=O)Cc2ccccc2)C[C@H]2[C@H](c3ccc(C#Cc4ccccc4)cc3)[C@H](CO)N12	-1.47
O=C(C1CCCC1)N1CC(=O)N2[C@@H](CO)[C@H](c3ccc(-c4ccccc4F)cc3)[C@@H]2C1	-5.72*
C[C@@H]1CN([C@H](C)CO)C(=O)CCCn2nncc2CO[C@@H]1CN(C)C(=O)Nc1cccc(Oc2ccccn2)c1	-1.61
CN(C)CC(=O)N1CC(=O)N2[C@@H](CO)[C@H](c3ccc(/C=C/c4ccccc4)cc3)[C@@H]2C1	-4.17*
COCC#Cc1ccc([C@H]2[C@@H](CO)N3C(=O)CN(C(=O)c4ccncc4)C[C@H]23)cc1	0.0628
CCC(=O)N1CCCCN2[C@@H](CO)[C@@H](c3ccc(/C=C/c4ccccc4)cc3)[C@@H]2C1	-1.37
O=C(c1ccc(F)cc1)N1CC(=O)N2[C@H](CO)[C@@H](c3ccc(C#CC4CC4)cc3)[C@H]2C1	-1.17
COCC(=O)Nc1ccc2c(c1)OC[C@@H](C)N(C(=O)Nc1ccccc1F)C[C@@H](C)[C@H](OC)CN(C)C2=O	-1.33
Cc1cccc(-c2ccc([C@@H]3[C@@H](CO)N4CCCCN(Cc5cncnc5)C[C@@H]34)cc2)c1	-6.65*
Cc1ccccc1S(=O)(=O)N1[C@H](CO)[C@@H](c2ccc(-c3ccc(F)cc3)cc2)[C@@H]1C#N	3.89
Cc1cccc(-c2ccc(C3[C@@H]4CN(C(=O)Nc5ccccc5)C[C@H]3N4)cc2)c1 (some centres not stated)	-4.3*
CC(C)NC(=O)N1[C@@H](CO)[C@@H](c2ccccc2)C12CN(C(=O)c1ccccn1)C2	0.728
COc1ccc(-c2ccc([C@H]3[C@@H](CO)N4CCCCN(CC5CCOCC5)C[C@@H]34)cc2)cc1	0.852
O=C(c1cnccn1)N1CC(=O)N2[C@@H](CO)[C@H](c3ccc(C4=CCCCC4)cc3)[C@@H]2C1	-1.6
